Active and inactive are the calls of the source.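 The calls were made as follows: active = calcium signal above 60% of the top acetylcholine response at human muscarinic M5 receptors, as a positive modulator; inactive = the rest.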

The target of this assay is Muscarinic acetylcholine receptor M2 (Homo sapiens) (UniProt P08172). The assay can be described thus: M2 receptor positive allosteric modulation, selectivity assay for M5 PAM discovery project, cell-based, human M2 (AID 743096). The settings on record: CHO-K1 hM2/Gqi5, calcium flux, ACh EC20 potentiation; series mostly up to 30 µM.
Chain of Muscarinic acetylcholine receptor M2 (Homo sapiens) (P08172 whole entry, looked up): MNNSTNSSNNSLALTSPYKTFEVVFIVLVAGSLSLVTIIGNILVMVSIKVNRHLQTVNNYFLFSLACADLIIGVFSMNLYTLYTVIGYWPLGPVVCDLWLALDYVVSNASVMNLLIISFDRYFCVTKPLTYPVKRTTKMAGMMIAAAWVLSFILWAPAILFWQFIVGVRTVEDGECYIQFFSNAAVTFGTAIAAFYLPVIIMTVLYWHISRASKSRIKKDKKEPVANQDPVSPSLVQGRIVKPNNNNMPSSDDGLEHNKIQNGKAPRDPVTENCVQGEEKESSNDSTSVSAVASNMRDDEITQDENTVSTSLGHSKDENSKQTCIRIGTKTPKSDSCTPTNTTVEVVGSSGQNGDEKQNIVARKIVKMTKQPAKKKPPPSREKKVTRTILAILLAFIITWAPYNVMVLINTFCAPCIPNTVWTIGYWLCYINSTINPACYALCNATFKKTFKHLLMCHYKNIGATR
As for `CCN(Cc1ccccc1Cl)C(=O)C1CCN(S(=O)(=O)c2ccc3[nH]ncc3c2)CC1`, the outcome was inactive. For `CCN(Cc1ccccc1)C(=O)C1CCN(S(=O)(=O)c2ccc3c(c2)OCCO3)CC1` the value was “inactive”; for `CCN(C(=O)C1CCN(S(=O)(=O)c2ccc3[nH]ncc3c2)CC1)[C@H](C)c1ccccc1`, “inactive”. `CCN(C(=O)C1CCN(S(=O)(=O)c2ccc(OC)cc2)CC1)[C@H](C)c1ccccc1`: the outcome was inactive.

With `CCN(Cc1ccccc1C(F)(F)F)C(=O)C1CCN(S(=O)(=O)c2ccc3[nH]ncc3c2)CC1`, the result was inactive.

For the molecule `CCN(Cc1ccccc1)C(=O)C1CCN(S(=O)(=O)c2ccc(OC)cc2)CC1`, the result was inactive.
